{"source": "PubChem BioAssay AID624331", "about": "(National Center for Advancing Translational Sciences (NCATS), 2012)", "note": "Records with an inconclusive call do not appear. Values without a mark were called inactive. Calls come from the whole dose curve; as a rule, active = well fitted activation curve with a large enough effect; inconclusive = small, poorly fitted or top-dose-only effect; inactive = no such curve, though single readings can be large or run the other way."}
{"experiment": "qHTS assay for re-activators of p53 using a Luc reporter: Hit Validation with no p53 Expressed; note: 0% is about no effect", "conditions": "p53-null cells, luciferase reporter counter-screen; series mostly up to 46.1 µM; activity change, positive = activation: at the top concentration", "summary_of_the_method": "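Without p53 expression, cells (1000/well, Opti-MEM + 10% FBS) were exposed 24 h at 37 deg C to compounds in a 1:5 series from 10 mM stock (top 46.1 µM in well). Luminescent signal read 10 min after Amplite addition; actives flag unspecific activation.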", "units": {"activity change, positive = activation": "%"}}
{"smiles": "CCCCOC(=O)Nc1ccc(N2CCCCC2)cc1", "activity change, positive = activation": 27.2}
{"smiles": "COc1ccc(-c2cc3ccc(F)cc3cn2)cc1", "activity change, positive = activation": -5.54}
{"smiles": "C/C(=C\\C(=O)c1ccccc1)Nc1ccc2c(c1)OCO2", "activity change, positive = activation": 51.4}
{"smiles": "COc1cc(CNC2CCCCCCC2)c(Br)cc1OCCO", "activity change, positive = activation": 8.85}
{"smiles": "COc1nnc(-c2ccc(C)c(S(=O)(=O)N(C)C)c2)c2ccccc12", "activity change, positive = activation": -50.2}
{"smiles": "Cc1ccc2nc(-c3ccc(NC(=O)COC(=O)c4ccc(Br)o4)cc3)sc2c1", "activity change, positive = activation": -74.3}
{"smiles": "O=C(NCCCNC1CCCCC1)c1ccc(/C=N/O)nc1", "activity change, positive = activation": 16.6}
{"smiles": "Cc1ccc(NC(=O)/C=C/c2ccc([N+](=O)[O-])s2)c(C)c1", "activity change, positive = activation": -74.5}
{"smiles": "COC(=O)c1c(C)[nH]c(C(=O)/C=C/c2ccccc2)c1C", "activity change, positive = activation": 1.34}
{"smiles": "CNc1ccc(/C=C/C(=O)c2ccc(C)cc2)cc1[N+](=O)[O-]", "activity change, positive = activation": 4.5}
{"smiles": "CN(C)CCN(CC1CCCN(Cc2ccccc2F)C1)C(=O)c1ccc(F)cc1", "note": "(centres undefined)", "activity change, positive = activation": 17.2}
{"smiles": "COc1ccc(/C=N/Nc2nncc3ccccc23)cc1", "activity change, positive = activation": 31.9}
{"smiles": "N/C(=N\\OC(=O)c1ccccc1Cl)c1ccc(Cl)cc1", "activity change, positive = activation": 46.8}
{"smiles": "CCOC(=O)c1cccc(C2=CC(=O)C[C@H](c3ccc(OC)cc3)C2)c1", "activity change, positive = activation": 43.4}
{"smiles": "Cc1csc(NC(=O)/C=C/c2ccc(C)o2)n1", "activity change, positive = activation": 13.6}
{"smiles": "O=C(Nc1ccc(OC(F)(F)F)cc1)c1cnc2n(c1=O)CCS2", "activity change, positive = activation": -11}
{"smiles": "Cc1ccc(NC(=O)CCN2C(=O)c3cccc([N+](=O)[O-])c3C2=O)c(Br)c1", "activity change, positive = activation": 5.27}
{"smiles": "Cc1cc(C(=O)COc2ncnc3sccc23)c(C)n1C1CC1", "activity change, positive = activation": -19.7}
{"smiles": "COc1cc(C2=NOC(C(=O)NCc3ccc(F)cc3)C2)cc(OC)c1OC", "note": "(centres undefined)", "activity change, positive = activation": -22.3}
{"smiles": "COCCn1c(SCC(=O)c2c(N)n(C3CC3)c(=O)[nH]c2=O)nnc1-c1cccc(C)c1", "activity change, positive = activation": -44.6}
{"smiles": "Cc1ccc(OCC(=O)c2cc(C)n(C)c2C)c([N+](=O)[O-])n1", "activity change, positive = activation": 40}
{"smiles": "CC(C)(C)c1ccc(/C=N/Nc2ccc(C(=O)O)cc2)cc1", "activity change, positive = activation": -29.8}
{"smiles": "O=C(N/N=C(\\c1ccccc1)c1ccccn1)c1ccccc1Cl", "activity change, positive = activation": -64.3}
{"smiles": "CCn1c(=N)n(CCOc2ccc(OC)cc2)c2ccccc21", "activity change, positive = activation": 9.06}
{"smiles": "C/C(=N\\NC(=O)c1cccc(Br)c1)c1ccccn1", "activity change, positive = activation": 147}
{"smiles": "CCN(CC(=O)NCc1cccs1)c1ccc(S(=O)(=O)N2CCOCC2)cn1", "activity change, positive = activation": -11.2}
{"smiles": "Cn1cc(Cl)c(C(=O)Nc2nc3ccccc3s2)n1", "activity change, positive = activation": 36.7}
{"smiles": "O=C(/C=C/c1cnc2ccccc2n1)NC12CC3CC(CC(C3)C1)C2", "activity change, positive = activation": 76.4}
{"smiles": "Cc1ccc2nc(-c3ccc(NC(=O)CN4C(=O)c5ccccc5C4=O)cc3)sc2c1", "activity change, positive = activation": 44.7}
{"smiles": "Cc1ccc(C(=O)CC(=O)COc2ccc(Cl)cc2)cc1", "activity change, positive = activation": 90}
{"smiles": "Cc1cccnc1NC(=O)c1ccc([N+](=O)[O-])o1", "activity change, positive = activation": 83.6}
{"smiles": "CCOC(=O)CC(=O)Nc1ccc(C(=O)OCC)cc1", "activity change, positive = activation": -41.9}
{"smiles": "COc1ccc(C(=O)C(CN2CCCC2)c2ccccc2)cc1", "note": "(centres undefined)", "activity change, positive = activation": -66}
{"smiles": "C1=C(CCNc2ncnc3nc[nH]c23)CCCC1", "activity change, positive = activation": 52.6}
{"smiles": "CCOc1ccc(NC(=O)c2cnsn2)cc1", "activity change, positive = activation": -11.8}
{"smiles": "COc1ccc(C2SCCN2C(=S)Nc2ccc(Cl)cc2)cc1", "note": "(centres undefined)", "activity change, positive = activation": -24.4}
{"smiles": "Fc1ccccc1OCCSc1nnnn1-c1ccccc1", "activity change, positive = activation": 40.7}
{"smiles": "O=C(NNC(=O)C1CCCO1)c1ccccc1Cl", "note": "(centres undefined)", "activity change, positive = activation": -10.1}
{"smiles": "COc1ccc(/C(C)=N/Nc2nccnc2Cl)cc1", "activity change, positive = activation": -19.3}
